# Reference: PubChem BioAssay AID2284425 (EPA ToxCast)
# Results filed as inconclusive are left out. Activity calls are given as the source filed them. The calls were made as follows: active = hit-call score of the fitted dose curve at least 0.9, where 1 is the maximum; inconclusive = response in the unintended direction; inactive = score below 0.9.
# Test system: Brachyury (BRA), TBXT (gene 6862)
# Experiment: CCTE_Deisenroth_DEVTOX-GLR_Ecto_BRA: CCTE's DevTox GLR-Ecto Assay Evaluation of Brachyury (BRA) Protein Expression, Deisenroth Lab
# Procedure: CCTE_Deisenroth_DEVTOX-GLR_Ecto assay is a cell-based, multiplex-readout assay that uses RUES2-GLR, a human pluripotent cell line, with measurements taken at 48 hours after chemical dosing in a 384-well microplateCCTE_Deisenroth_DEVTOX-GLR_Ecto_BRA is 1 of 4 assay components calculated from the CCTE_Deisenroth_DEVTOX-GLR_Ecto assay and it measures an the percentage of cells in an mesoderm state. Using a type of inducible fluorescent protein reporter, gain-of-signal activity can be used to understand changes in gene expression with fluorescent microscopy. The percentage of BRA+ cells are determined by calculating the number of BRA+ cells divided by the cell count. To generalize the intended target to other relatable targets, this assay component is annotated to the transcription factor intended target family, where the subfamily is T-box protein.Data from the assay component CCTE_Deisenroth_DEVTOX-GLR_Ecto_BRA was analyzed as 1 assay endpoint. The endpoint is the percent BRA+ cell population minus the 0.2% DMSO control in the CCTE_Deisenroth_DEVTOX-GLR_Ecto assay. Furthermore, this assay endpoint can be referred to as a secondary readout, because this assay has produced multiple assay endpoints where this one serves as a measure of mesoderm differentiation.
# All assay protocols are aligned to the DevTox GLR-Endo assay workflow (Gamble 2022). Cells are seeded into 384-well microplates for 24 hours prior to initiating differentiation in defined media for a total duration of 48 hours. A total of two chemical exposures are administered in 24-hour intervals during the 48-hour differentiation period. At the assay termination point, cells are fixed and stained with a fluorescent dye demarcating the nucleus. High-content imaging is used to acquire brightfield and fluorescent channel images across 5 fields per well. Cell identification and mean biomarker fluorescence intensities are calculated with image analysis software to determine the total cell counts for viability assessment and the biomarker expression frequency for each lineage-dependent assay. A typical experimental design tests a 10-point concentration series (1 nM - 200 uM) for 28 compounds in single technical replicate. Assay plate controls include non-differentiated pluripotent cells (baseline control), lineage-specific differentiated cells (differentiation control), and DMSO solvent exposed differentiated cells (solvent control). Experiments typically comprise a minimum of four experimental replicates (n=4).
SMILES,AC50,outcome
Nc1cccc2c1C(=O)N(C1CCC(=O)NC1=O)C2=O (stereo not given),39.1 µM (active),
CCN(CC)CCNC(=O)c1c(C)[nH]c(/C=C2\C(=O)Nc3ccc(F)cc32)c1C,1.12 µM (active),
CN(Cc1cnc2nc(N)nc(N)c2n1)c1ccc(C(=O)N[C@@H](CCC(=O)O)C(=O)O)cc1,,inactive
CC(=O)Nc1ccc(O)cc1,,inactive
O=C1NS(=O)(=O)c2ccccc21,,inactive
CS(=O)(=O)OCCCCOS(C)(=O)=O,,inactive
Nc1nc2ncc(CNc3ccc(C(=O)N[C@@H](CCC(=O)O)C(=O)O)cc3)nc2c(=O)[nH]1,,inactive
CCCC(CCC)C(=O)O,,inactive
CC1=C(/C=C/C(C)=C/C=C/C(C)=C\C(=O)O)C(C)(C)CCC1,143 µM (active),
CC(C)(c1ccc(O)cc1)c1ccc(O)cc1,,inactive
O=c1[nH]cc(F)c(=O)[nH]1,1.95 µM (active),
CC1=C(/C=C/C(C)=C/C=C/C(C)=C/C(=O)O)C(C)(C)CCC1,142 µM (active),
CC/C(=C(/CC)c1ccc(O)cc1)c1ccc(O)cc1,,inactive
O=C1NC(=O)C(c2ccccc2)(c2ccccc2)N1,,inactive
CC1(C)S[C@@H]2[C@H](NC(=O)Cc3ccccc3)C(=O)N2[C@H]1C(=O)O,,inactive
